Only a selection was taken, and hits are over-represented in it overall.
Giardia FBPA inh: Giardia lamblia aldolase inhibition. A8B2U2. Potency, µM (titrated, usually from 59.6 µM), actives largely listed as inhibitors. purified Giardia FBPA. 290,000 compounds, 0.71% hits; further: nearly all actives have a fitted effect of over 55% in size
Target sequence (A8B2U2 whole entry, looked up): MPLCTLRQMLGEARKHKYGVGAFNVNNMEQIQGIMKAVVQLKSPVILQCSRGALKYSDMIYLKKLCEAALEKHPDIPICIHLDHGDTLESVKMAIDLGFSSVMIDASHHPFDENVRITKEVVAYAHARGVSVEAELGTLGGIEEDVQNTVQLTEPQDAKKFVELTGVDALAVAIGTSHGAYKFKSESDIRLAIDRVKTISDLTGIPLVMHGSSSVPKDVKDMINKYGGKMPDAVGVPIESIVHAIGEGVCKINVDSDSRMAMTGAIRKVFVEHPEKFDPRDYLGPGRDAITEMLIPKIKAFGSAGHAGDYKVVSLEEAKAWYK
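40 nM FBPA preincubated 10 min at RT with compound (up to 57.5 uM final), then substrate plus GAPDH/TPI/NAD/arsenate coupling and diaphorase/resazurin added. Fluorescence read after 20 min at RT, 525/598 nm.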
CHX counter: counter-screen for Shiga toxin inhibitors: cycloheximide protein synthesis inhibition | cell reporter, cycloheximide protein synthesis inhibition counterscreen | max response, % | 300,000 compounds, 12% hits | AID 2314; in the data active means max response mostly above about 13%, no sharp cut-off; inactive means mostly below about 14%; further: read at 38.3 µM for the half of the compounds with a filed dose
Tb PYK inh: inhibitors of Trypanosoma brucei pyruvate kinase | TbPYK enzyme, Kinase-Glo Plus ATP luminescence, 45 min | Potency, µM (top dose mostly 76.8 µM), usual class: inhibitors | 410,000 compounds, 0.12% hits; further: nearly all actives have a fitted effect of over 50% in size
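Screened from lowest to highest concentration, compounds were pinned into TbPYK/substrate mixtures, and ADP (130 uM final) was added. Plates sat at room temperature for 45 min prior to Kinase-Glo Plus detection by luminescence.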
LmPK inh: inhibitors of Leishmania mexicana pyruvate kinase; Potency, µM (doses to about 57.5 µM), most hits filed as inhibitors; 290,000 compounds, 0.37% hits; Q27686; purified LmPK, Kinase-Glo ATP luminescence, 1 h
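Kinase-Glo luminescence read after 1 h RT reaction of 0.1 nM LmPK with 0.5 mM PEP and 0.1 mM ADP. Activity scaled between uninhibited and enzyme-free controls.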
Shiga toxin inh: blocks Shiga toxin action in Vero cells; inhibition, % at 38.7 µM; Vero cells, Shiga toxin protein synthesis inhibition reporter; 290,000 compounds, 9.2% hits; in the data active means inhibition mostly above about 28%, no sharp cut-off; inactive means mostly below about 43%
Sm TGR inh: inhibitors of Schistosoma mansoni thioredoxin glutathione reductase; Q962Y6; purified TGR, DTNB reduction, TNB absorbance 405 nm; Potency, µM (titrated, usually from 114 µM), hits mostly inhibitors; 360,000 compounds, 3% hits; AID 485364; further: nearly all actives have a fitted effect of over 60% in size
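Kinetic colorimetric format: TGR-catalysed, NADPH-driven DTNB reduction monitored via TNB absorbance. Enzyme dispensed at 20 nM; compound exposure 15 min at room temperature before reaction start.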
Large screens that a line does not name were inactive. Unless noted, the call rests on the fitted dose curve; in most records, active means well fitted curve in the direction sought with a large enough effect; inconclusive means small, poorly fitted or top-dose-only effect, or another doubt; inactive means no such curve, though single readings can be large; an effect the other way counts as inactive or inconclusive.

CCN(CC)C(=O)c1cc2sc3ccccc3c2s1	CHX counter 71, Shiga toxin inh 106
CC1CCN(CC(CS(=O)(=O)c2ccc([N+](=O)[O-])cc2)N2CCC(C)CC2)CC1 (configuration not stated)	Sm TGR inh 2.5µM
O=C(CN(C(=O)c1csnn1)c1cccc(C(F)(F)F)c1)NCc1ccc(F)cc1	none
O=C(CC1SC(=O)N(c2ccccc2)C1=O)Nc1ccccc1 (configuration not stated)	CHX counter 51, Shiga toxin inh 51, Sm TGR inh inconclusive
O=[N+]([O-])c1cc(-c2ccc([As](=O)(O)O)cc2)ccc1[As](=O)(O)O	Sm TGR inh 8.9µM (no result: Tb PYK inh)
CCOC(=O)C1=C(COC(=O)c2ccc(C)c(S(=O)(=O)N3CCOCC3)c2)NC(=O)NC1C (configuration not stated)	none (no result: Giardia FBPA inh, CHX counter, LmPK inh, Shiga toxin inh)
COc1cc(CNc2ccc3[nH]c(=O)[nH]c3c2)ccc1OCc1ccc(C)cc1	CHX counter 26, Shiga toxin inh 118
Cc1ccc(NC(=O)CC2Sc3ccc(C(F)(F)F)cc3NC2=O)cc1 (configuration not stated)	none (no result: Giardia FBPA inh, CHX counter, LmPK inh, Shiga toxin inh)
O=C(NCCN1CCOCC1)c1cc(-c2ccc(F)cc2)on1	none
CCOC(=O)C(=O)Nc1ccccc1C(N)=O	none
C=CCNCC#CCOc1ccc(OC)cc1	Giardia FBPA inh inconclusive, Sm TGR inh inconclusive
Cc1ccc(CNC(=O)c2ccc(NC(=O)C3=CSCCO3)cc2)cc1	Shiga toxin inh 28 (no result: Giardia FBPA inh)
CC(=O)c1cccc(NC(=O)COC(=O)c2cccs2)c1	CHX counter 59, Shiga toxin inh 69
COc1ccc(NC(=S)NC(NC(=O)CCl)C(Cl)(Cl)Cl)c([N+](=O)[O-])c1 (configuration not stated)	Sm TGR inh 2.8µM
Cc1nc2c([nH]c3ccc(Br)cc32)s1	CHX counter 15, Shiga toxin inh 22
CC1CCN(S(=O)(=O)c2ccc3c(c2)N(CC(=O)NCC(C)c2ccccc2)C(=O)CO3)CC1 (configuration not stated)	none (no result: Giardia FBPA inh, CHX counter, LmPK inh, Shiga toxin inh)
COc1cc(C2C(=O)N(C3CCCCC3)CC(=O)N2C2CCCCC2)ccc1OC(C)C (configuration not stated)	none (no result: Giardia FBPA inh, CHX counter, LmPK inh, Shiga toxin inh)
Cc1ccc2[nH]c(C)c(CCNC(=O)c3cc4cc(Br)ccc4oc3=O)c2c1	none (no result: Giardia FBPA inh, CHX counter, LmPK inh, Shiga toxin inh)
O=C(CCn1c(=O)c2cccn2c2cccnc21)Nc1ccccc1C(F)(F)F	none (no result: Giardia FBPA inh, CHX counter, LmPK inh, Shiga toxin inh)
CC(C)(C)c1cc(/C=C2\NC(=O)NC2=O)cc(C(C)(C)C)c1O	CHX counter 25, Sm TGR inh 1.1µM
O=c1c2cc(Br)ccc2[nH]c(=S)n1-c1ccccc1	none
COc1ccc(C(=O)Cc2nnc(C)s2)cc1	CHX counter 48, Shiga toxin inh 105
NNC(=O)c1cc2c(s1)-c1cc(Cl)ccc1SC2	CHX counter 28
CC/C(=N/NC(=O)c1ccc(Br)cc1)c1ccc(OCCN2CCOCC2)cc1	Shiga toxin inh 52
CN(C)CCNC(=O)c1cc2sc3ccccc3c2s1	CHX counter 40, Shiga toxin inh 85, Sm TGR inh inconclusive
COc1ccc(C(=O)C[n+]2ccc3ccccc3c2C)cc1	CHX counter 45, Shiga toxin inh 94
COCCN(CCOC)C(=O)c1cc2sc3ccccc3c2s1	none
Cn1c(=O)c(-c2ccccc2N)nc2ccccc21	Shiga toxin inh 37
O=C(COC(=O)c1ccc[nH]c1=O)NC1CC1	none (no result: Giardia FBPA inh, CHX counter, LmPK inh, Shiga toxin inh, Sm TGR inh)
O=C(O)c1ccccc1CSc1nc2ccccc2o1	CHX counter 35, Shiga toxin inh 67
c1ccc(CCNc2nnnn2-c2ccccc2)cc1	CHX counter 24
COc1ccc(OC(=O)N(C)C[C@@H]2OCc3cn(nn3)CCCC(=O)N([C@@H](C)CO)C[C@H]2C)cc1	none (no result: Giardia FBPA inh, CHX counter, LmPK inh, Shiga toxin inh, Sm TGR inh)
N/C(=N\OC(=O)CCC1CCCCC1)c1cccnc1	CHX counter 17, Shiga toxin inh 35
COc1ccc(CNC(=O)CN2C(=O)c3ccccc3C2=O)cc1	none
COc1ccc(C(=O)CCNc2ccc(F)cc2)cc1	CHX counter 28, Shiga toxin inh 82, Sm TGR inh 3.2µM
Cc1ccc(NC(=O)CC2=NC(=O)C(CC(=O)Nc3ccccc3F)S2)cc1 (configuration not stated)	CHX counter 22, Shiga toxin inh 90 (no result: Sm TGR inh)
Cn1c(/N=C/c2c[nH]c3ccccc23)nc2ccccc21	none
CCN(c1ccccc1)S(=O)(=O)c1cc([N+](=O)[O-])ccc1N	CHX counter 28, Shiga toxin inh 58
Cc1ccc([N+](=O)[O-])c(OCCN2CCc3ccccc3C2)c1	Giardia FBPA inh inconclusive, CHX counter 16
Cn1ncc2c(Nc3cc(Cl)cc(Cl)c3)ncnc21	none
COc1cc(CC(=O)OCC(=O)NC2CCCCCC2)cc(OC)c1OC	none (no result: Giardia FBPA inh, CHX counter, LmPK inh, Shiga toxin inh, Sm TGR inh)
O=C(Cc1ccccc1)Nc1ccc(N2CCCC2)cc1	Sm TGR inh inconclusive
CC(C)(C)c1csc(N/N=C/c2cccnc2)n1	CHX counter 37, Shiga toxin inh 127
CCc1ccc(-c2ccc(SCC(=O)Nc3nnc(C)s3)nn2)cc1	Shiga toxin inh 80
O=C(N/N=C/c1coc2ccccc2c1=O)c1ccccc1Br	none
C/C(=N\NC(=O)c1ccccc1[N+](=O)[O-])c1c(O)cc(C)oc1=O	none
CCN(c1ccc(NC(=O)COC(=O)c2cccs2)cc1)C(C)C	CHX counter 38, Tb PYK inh inconclusive, Sm TGR inh inconclusive
COc1ccc(O)c(C(=O)CC(=O)c2ccccc2)c1	CHX counter 43 (no result: Tb PYK inh)
CCCCCn1nc(C)c(/C=N/NC(=O)c2ccoc2C)c1C	CHX counter 40, LmPK inh inconclusive, Shiga toxin inh 68
O=C(/C=N/NC(=O)c1ccccc1Br)c1ccccc1	Giardia FBPA inh inconclusive, CHX counter 46, Shiga toxin inh 81
O=C(c1cc(C(F)(F)F)cc(C(F)(F)F)c1)N1CCC2(CCN(Cc3ccncc3)CC2)CC1	none (no result: CHX counter, LmPK inh, Shiga toxin inh, Sm TGR inh)
Cn1ncc2c(Nc3ccc(Cl)c(Cl)c3)ncnc21	CHX counter 36
Cc1ccc(NC(=O)c2ccc3c(c2)OCCO3)cc1C	none
CCOC(=O)C(=O)Nc1ccccc1C(=O)NCc1ccccc1	CHX counter 33, Shiga toxin inh 85 (no result: Sm TGR inh)
Cc1cnc(NC(=O)c2cc3c(s2)CCCC3)s1	CHX counter 40, Shiga toxin inh 61
c1ccc2c(c1)ccn2CCCN1CCCCC1	none (no result: Giardia FBPA inh, CHX counter, LmPK inh, Shiga toxin inh, Sm TGR inh)
C/C(=N/NC(=O)c1ccc(Br)o1)c1cccs1	CHX counter 50, Shiga toxin inh 123 (no result: Giardia FBPA inh)
O=C(Cn1c(=O)nc(-c2ccccc2F)c2cc(Cl)ccc21)N1CCN(c2ccccc2F)CC1	none (no result: Giardia FBPA inh, CHX counter, LmPK inh, Shiga toxin inh)
O=C(Nc1ccc2c(c1)OCO2)c1ccc(N2CCCC2)c([N+](=O)[O-])c1	CHX counter 34

Screening data from PubChem.
